Compounds with a hit are over-represented: about 5.4% of the library has one in this group of screens.
Six1-Eya2 blk – inhibitors of human Six1/Eya2 interaction. Q15475+O00167. AlphaScreen GST-Six1/His-Eya2 binding, biochemical; active compounds read low. activity change, % (test concentration not listed). actives 0.56% (n = 360,000); in the data active = activity change below about -65%; inconclusive = mostly about -30% to -63%
Target sequence (O00167 whole entry, looked up): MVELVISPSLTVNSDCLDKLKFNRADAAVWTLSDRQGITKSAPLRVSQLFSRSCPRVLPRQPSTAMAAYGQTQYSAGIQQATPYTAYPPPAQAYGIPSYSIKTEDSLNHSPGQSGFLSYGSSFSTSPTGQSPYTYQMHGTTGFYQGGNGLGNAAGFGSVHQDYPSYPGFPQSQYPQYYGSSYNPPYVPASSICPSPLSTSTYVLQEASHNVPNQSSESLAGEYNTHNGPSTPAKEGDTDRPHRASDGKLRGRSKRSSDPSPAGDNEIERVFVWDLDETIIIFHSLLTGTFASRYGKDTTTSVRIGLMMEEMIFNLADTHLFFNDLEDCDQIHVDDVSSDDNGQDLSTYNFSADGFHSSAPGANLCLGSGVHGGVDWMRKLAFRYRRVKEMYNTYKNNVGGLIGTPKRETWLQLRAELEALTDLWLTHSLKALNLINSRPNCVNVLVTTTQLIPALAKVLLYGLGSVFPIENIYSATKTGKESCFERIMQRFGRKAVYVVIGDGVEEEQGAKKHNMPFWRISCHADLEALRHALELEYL
Target sequence (Q15475 whole entry, looked up): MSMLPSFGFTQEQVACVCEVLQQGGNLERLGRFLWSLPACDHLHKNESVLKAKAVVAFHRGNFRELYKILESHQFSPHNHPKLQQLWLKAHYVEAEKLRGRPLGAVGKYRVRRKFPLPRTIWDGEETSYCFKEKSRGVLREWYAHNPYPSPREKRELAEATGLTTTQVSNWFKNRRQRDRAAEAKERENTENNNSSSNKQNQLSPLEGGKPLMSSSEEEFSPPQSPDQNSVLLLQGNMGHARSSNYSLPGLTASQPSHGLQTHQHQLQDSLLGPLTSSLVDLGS
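AlphaScreen luminescence read after one hour at 37 °C in darkness. Pin-transferred compounds met GST-Six1 and His-Eya2 protein (5X stock 250 nM/500 nM) plus glutathione donor and Ni-chelate acceptor beads (5X, 50 ug/mL).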
VP16 counter – Gal4-VP16 reporter inhibition counter-screen; AID 2546; Potency, µM (top dose mostly 53.6 µM), usual class: inhibitors; actives 3.5% (n = 310,000); Drosophila S2 Gal4-VP16 UAS-luciferase, luminescence, 20 h;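 note: Gal4-VP16 expression switched on by copper sulfate through the metallothionein promoter; nearly all actives have a fitted effect of over 50% in size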
RORg inh – blocks mouse ROR gamma transcriptional activity; Drosophila S2 Gal4-RORgamma UAS-luciferase reporter, 20 h; Potency, µM (highest dose often 53.6 µM), usual class: inhibitors; actives 5.4% (n = 310,000); AID 2551; note: nearly all actives have a fitted effect of over 60% in size
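Compounds are pin-transferred onto Drosophila Schneider cells expressing a copper-inducible Gal4–ROR gamma transactivation domain fusion. After 1 hr, copper sulfate is added to 700 uM final; luciferase is read 20 hr later.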
p53 reactivation – restores transcriptional activity of mutant p53. H1299 p53-A138V BP100-luciferase reporter, luminescence, 24 h. Potency, µM (doses to about 92.2 µM), actives largely listed as activators. actives 0.063% (n = 320,000). AID 504706; note: nearly all actives have a fitted effect of over 45% in size
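H1299 (p53-null), stable ts p53-A138V + BP100-Luc; 1000 cells/well, Opti-MEM/10% FBS; cpd 4 pt, 1:5; 24 h, 37 deg C, 5% CO2; detection reagent 10 min RT; luminescence.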
CtBP-E1A blk – blocks the CtBP interaction with E1A; AlphaScreen GST-E1A/His-CtBP binding, 1536-well; active compounds read low; activity change, % (no concentration beside the values); actives 0.49% (n = 340,000); in the data active = activity change below about -65%; inconclusive = mostly about -30% to -63%
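Homogeneous bead-based format: GST-tagged E1A captured on glutathione donor beads, His-tagged CtBP on nickel acceptor beads; compounds precede bead addition by 2 h at 37 °C.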
Numbers stand for hits; [ ] = remark or other dose. Unless noted, calls come from the whole dose curve; as a rule, active = well fitted curve in the direction sought with a large enough effect; inconclusive = small, poorly fitted or top-dose-only effect, or another doubt; inactive = no such curve, though single readings can be large; an effect the other way counts as inactive or inconclusive.

Screening COC(=O)C[C@H]1C[C@H]2c3cc(NS(=O)(=O)c4ccc(OC)cc4)ccc3O[C@H]2[C@H](CO)O1 returned Six1-Eya2 blk inactive and CtBP-E1A blk inactive.
For CC1CC(C)(C)NC(=S)N1CCC(=O)N1CCc2ccccc21 (stereo not drawn) the results were Six1-Eya2 blk inactive, VP16 counter inconclusive, RORg inh 6.3µM, p53 reactivation inactive and CtBP-E1A blk inactive.
For O=C(C1=C(O)C(=O)N(c2ccccc2)C1c1ccc([N+](=O)[O-])cc1)c1cccs1 (stereo not drawn) the results were Six1-Eya2 blk inactive, VP16 counter inactive, RORg inh inactive, p53 reactivation inactive and CtBP-E1A blk inactive.
O=C(NN=Cc1ccc(O)cc1O)c1ccccc1NS(=O)(=O)c1cccs1 was read as Six1-Eya2 blk inconclusive, p53 reactivation inactive and CtBP-E1A blk -80.
`Cc1cccc(NC(=O)CSc2nnc(-c3ccccc3C)o2)c1` gave Six1-Eya2 blk inactive, VP16 counter inactive, RORg inh 5µM, p53 reactivation inconclusive and CtBP-E1A blk inactive.
CCC(=O)NC(=S)Nc1ccc(S(=O)(=O)NC2CCCCC2)cc1 was read as Six1-Eya2 blk inactive, VP16 counter inactive, RORg inh inactive, p53 reactivation inactive and CtBP-E1A blk inactive.
Screening COCCn1c(=S)[nH]c2cc(C(=O)NCCc3ccccc3)ccc2c1=O returned Six1-Eya2 blk inactive, VP16 counter inactive, RORg inh inactive, p53 reactivation inactive and CtBP-E1A blk inactive.
For CC[C@H](C)[C@H](NC(=O)[C@H](Cc1ccc(O)cc1)NC(=O)[C@@H]1CCCN1C(=O)[C@@H](NC(=O)[C@@H](N)CCCCN)[C@@H](C)CC)C(=O)N[C@@H](CC(C)C)C(=O)O the results were VP16 counter inactive and RORg inh inactive.
For S=c1[nH]nc(COc2cccc3ccccc23)n1Cc1ccccc1 the results were Six1-Eya2 blk inactive, VP16 counter inconclusive, RORg inh 3.2µM, p53 reactivation inactive and CtBP-E1A blk inactive.
`CCOC(=O)C(NC(=O)Cc1ccccc1)(Nc1cc(C)on1)C(F)(F)F` (stereo not drawn) gave Six1-Eya2 blk inactive, VP16 counter inactive, RORg inh inactive, p53 reactivation inactive and CtBP-E1A blk inactive.
For NS(=O)(=O)c1ccc(NC(=O)/C=C/c2ccc(S(=O)(=O)NCc3ccco3)cc2)cc1 the results were Six1-Eya2 blk inactive, VP16 counter inactive, RORg inh inactive, p53 reactivation inactive and CtBP-E1A blk inactive.
Screening COC(=O)C(Cc1c[nH]c2ccccc12)NC(C)=O (stereo not drawn) returned Six1-Eya2 blk inactive, VP16 counter inactive, RORg inh 14µM, p53 reactivation inactive and CtBP-E1A blk inactive.
`Cc1ccc(C)n1-c1sccc1C(=O)O` gave Six1-Eya2 blk -67.9, VP16 counter inactive, RORg inh inactive, p53 reactivation inactive and CtBP-E1A blk inactive.
`C/C(=N\NC(=O)c1ccco1)c1cc2ccccc2o1` gave Six1-Eya2 blk inactive, VP16 counter inactive, RORg inh inactive, p53 reactivation inconclusive and CtBP-E1A blk inactive.
O=C(NC(=S)N1CCN(Cc2ccc3c(c2)OCO3)CC1)c1ccc(Cl)cc1 was read as Six1-Eya2 blk inactive, VP16 counter 0.631µM, RORg inh 0.447µM, p53 reactivation inactive and CtBP-E1A blk inactive.
For Cc1cccc(NCC(=O)N/N=C/c2cccc(Br)c2)c1 the results were Six1-Eya2 blk inactive, VP16 counter inactive, RORg inh inactive, p53 reactivation inactive and CtBP-E1A blk inactive.
`Cn1c(-c2sc3cc(C(F)(F)F)cnc3c2-c2ccccn2)n[nH]c1=S` gave Six1-Eya2 blk inactive, VP16 counter inactive, RORg inh inconclusive, p53 reactivation inactive and CtBP-E1A blk inactive.
Screening c1ccc2c(c1)CNc1ccccc1-2 returned Six1-Eya2 blk inactive and CtBP-E1A blk inactive.
For Cc1[nH]c2ccccc2c1CCN(Cc1cccs1)C(=S)Nc1ccccc1 the results were Six1-Eya2 blk inactive, VP16 counter inactive, RORg inh 5.6µM, p53 reactivation inactive and CtBP-E1A blk inactive.
Screening O=C1SCCN1N=Cc1ccc([N+](=O)[O-])o1 returned Six1-Eya2 blk inactive and CtBP-E1A blk inactive.
Screening C/C(=N\NC(=O)COc1cccc(C)c1)c1ccc2ccccc2c1O returned Six1-Eya2 blk inactive, VP16 counter 3.98µM, RORg inh 4.47µM, p53 reactivation inactive and CtBP-E1A blk inactive.
Screening O=C1N/C(=C/c2ccc(N3CCCC3)cc2)C(=O)N1c1ccccc1 returned Six1-Eya2 blk inactive, VP16 counter inactive, RORg inh inactive, p53 reactivation inactive and CtBP-E1A blk inactive.
For Clc1ccc(CSc2ccc(-c3ccccn3)nn2)cc1 the results were Six1-Eya2 blk inconclusive, VP16 counter inconclusive, RORg inh inactive, p53 reactivation inactive and CtBP-E1A blk inactive.
CCN(CC)c1ccc(C(NC(=O)C(C)C)c2ccc3cccnc3c2O)cc1 (stereo not drawn) was read as Six1-Eya2 blk -72 and CtBP-E1A blk inconclusive.
For Cc1cccc(C(=O)N/N=C/c2ccc[nH]2)c1 the results were Six1-Eya2 blk inactive, VP16 counter 12.6µM, RORg inh 7.94µM, p53 reactivation inconclusive and CtBP-E1A blk inactive.
For C=C(C)C1CC=C(C)/C(=N/NC(=O)CCC(=O)Nc2ccccc2Cl)C1 (stereo not drawn) the results were Six1-Eya2 blk inactive, VP16 counter inactive, RORg inh inactive, p53 reactivation inactive and CtBP-E1A blk inactive.
`Cc1ccccc1-c1n[nH]c(=S)n1/N=C/c1c(C)nn(-c2ccccc2)c1C` gave Six1-Eya2 blk inactive, VP16 counter inconclusive, RORg inh 4.5µM, p53 reactivation inactive and CtBP-E1A blk inactive.
For Cc1ccc(NS(=O)(=O)c2csc(C(N)=O)c2)cc1C the results were Six1-Eya2 blk inactive, VP16 counter inactive, RORg inh inactive, p53 reactivation inactive and CtBP-E1A blk inactive.
`CCCc1cc(-c2n[nH]c(=S)n2CC(C)C)cs1` gave Six1-Eya2 blk inactive, VP16 counter 11µM, RORg inh 3.5µM, p53 reactivation inactive and CtBP-E1A blk inactive.
`COc1cc(C2c3cc4c(cc3CC3COC(=O)N32)OCO4)cc(OC)c1OC` (stereo not drawn) gave Six1-Eya2 blk inactive and CtBP-E1A blk inactive.
Screening NS(=O)(=O)c1cccc(NS(=O)(=O)c2ccc(/C=C/C(=O)O)cc2)c1 returned Six1-Eya2 blk inactive, VP16 counter inactive, RORg inh inactive, p53 reactivation inactive and CtBP-E1A blk inactive.
`CC(=O)N1c2ccc(S(=O)(=O)NCCC(=O)Nc3ccc(F)cc3)cc2CC1C` (stereo not drawn) gave Six1-Eya2 blk inactive, VP16 counter inactive, RORg inh inactive, p53 reactivation inactive and CtBP-E1A blk inactive.
`CC1CC(C)(C)NC(=S)N1CCCC(=O)Nc1ccccc1F` (stereo not drawn) gave Six1-Eya2 blk inactive, VP16 counter inactive, RORg inh 18µM, p53 reactivation inactive and CtBP-E1A blk inactive.
Screening Cc1cccc(-n2nc3c(c2NC(=O)c2ccc(Br)o2)CSC3)c1 returned Six1-Eya2 blk inactive, VP16 counter inactive, RORg inh 3.2µM, p53 reactivation inactive and CtBP-E1A blk inactive.
